Laboratory results from ChEMBL document CHEMBL4513216, “Probing the Open Global Health Chemical Diversity Library for Multistage-Active Starting Points for Next-Generation Antimalarials” (ACS Infect Dis, 2020).
The whole screen tested about 65,000 compounds, of which about 2,100 (3.2%) showed an effect of 50% or more. The median lay at about -52%. The list comes from a sample in which strong results are over-represented; it also holds similar structures and randomly drawn compounds.

system: Plasmodium falciparum; assay: Screen against P. falciparum Asexual Blood Stage (ABS), at 5uM; assay type: functional, Dd2; conditions: tested at 5 uM

Compound	INHIBITION
O=C1N(Cc2ccncc2)CCC12CCCNC2 (centres undefined)	-59.6%
Cc1n[nH]c2c1C(c1ccc(O)cc1)SCC(=O)N2 (centres undefined)	-12.2%
c1c[nH]c2nc(C3CCNCC3)nc-2c1	-162%
c1cncc(N2CCOCC3(CCCN(Cc4cccs4)C3)C2)c1 (centres undefined)	55.5%
Cn1cccc1CNCC1CCCn2cc(C(C)(C)C)nc21 (centres undefined)	75.7%
O=C(c1ccc(F)c(Cl)c1)N1C[C@H]2CC[C@@H](C1)N(Cc1ccccc1)C2	74.1%
O=C(CC1CC1)N[C@@H]1CN(Cc2ccncc2)C[C@@H]2CCCO[C@@H]21	-86.8%
CN1CCC(c2cncc(Cl)n2)CC1	-28.5%
Cn1cc(CN2CC[C@H]3CO[C@H](CNc4ncccn4)[C@H]3C2)cn1	-108%
Cc1ccc(N2CC[C@@H]3CN(Cc4cc[nH]n4)C[C@@H]3C2)nn1	-19.6%
Cc1cccnc1CN1CC[C@H](Oc2cccc(F)c2)[C@@](C)(O)C1	75%
Cc1csc([C@H]2C[C@@H]3CCN(Cc4cc(C)on4)C[C@H]3O2)n1	-69.7%
CCS(=O)(=O)N1CCc2c(COC)cncc2C1	-61.4%
CN1CCN(C[C@@H]2OC[C@H]3CN(Cc4ccncc4)CC[C@H]32)CC1	-51.3%
CC[C@H]1CN2CC[C@H]1C[C@@H]2CNC(=O)NC1CCCCC1	-27.6%
CN1CC2(CCNCC2)CC1C(=O)NCCCNc1cccnc1 (centres undefined)	-62%
COc1ccc(CN2CCNC(=O)CC2)cc1SC(F)(F)F	74.5%
CO[C@H]1CCN(C(=O)Cc2ccsc2)[C@@H]2CN(CC3CC3)C[C@H]12	19.6%
COc1cccc(CN(C)C(C)c2ccco2)c1OCCn1ccnc1 (centres undefined)	71.8%
COc1cc(C)c(-c2ccc(F)c3c2OC(CN)C3)cc1C (centres undefined)	83.8%
O=C(CN(C1=NCCCCC1)c1ccc(Cl)cc1)c1ccccc1	75.5%
O=S1(=O)CCC(n2cc(C3=CCN(CCn4cccc4)CC3)cn2)C1 (centres undefined)	-22.4%
Cc1cccc(CN2C[C@@H](NC(=O)C3CC3)[C@H]3OCCC[C@H]32)n1	-83.3%
COc1cccc([C@@H]2CCN(Cc3cn(C)c4ccccc34)C[C@H]2O)c1	78%
CN1[C@@H](C(=O)NCC2CC2)C[C@@H]2CN(c3ncccn3)C[C@@H]21	13.9%
Cc1nc(-c2ccccc2F)sc1C(=O)N1CCC(=O)CC1	-67.5%

Compound	INHIBITION
O=C(Nc1cccnc1)[C@H]1CN(C2CCCC2)C[C@H]2OCC[C@@H]12	-39.7%
COc1ccc(CN2CC[C@@H](O)[C@@H]2Cc2ccccc2)cc1	80.7%
COCC1CC2(CCN(Cc3ccoc3)CC2)CN1C(C)C (centres undefined)	71.6%
CNC(=O)[C@@H]1C[C@H]2CN(c3ncccn3)C[C@H]2N1C(C)C	-98%
CN(C)CCN1CCCC12CCN(C(=O)c1ccncc1)CC2	-98.9%
Cn1cc(CN2CC[C@@H]3[C@@H]2CCN3C(=O)Cc2cccc(F)c2)cn1	-39.1%
c1cc(CN2CCOCC3(CCN(C4CCOCC4)C3)C2)ccn1 (centres undefined)	-38.5%
CCC(NCc1ccccc1Cl)c1ccccc1OCC(=O)NC (centres undefined)	74.7%
CC1CN(CC2CCCC2)CCN1c1ccc2nncn2n1 (centres undefined)	70.4%
CCOC(=O)N1CCC(NC(C)Cc2cc(C)n[nH]2)CC1 (centres undefined)	-139%
NC(Cc1nc(-c2ccccc2)no1)c1ccccc1 (centres undefined)	-253%
O=C1C[C@@H]2[C@H](CCN2Cc2ccccn2)N1Cc1ccncc1	19.2%
N#Cc1ccc(NC2CCN(c3ncccn3)CC2)cc1Cl	-47.7%
O=C(CC[C@@H]1CCCN2CCCC[C@H]12)NCCc1cc(O)ncn1	-119%
O=C([C@@H]1Cc2[nH]cnc2CN1Cc1cc2ccccc2o1)N1CCCC1	95%
CNc1cc(C)nc(N2Cc3cnn(Cc4ccc(F)cc4)c3C2)n1	91.9%
Cn1cc(CN2CCC3(CCCN3Cc3cccnc3)CC2)cn1	-18.8%
CN(C)[C@@H]1CN(C(=O)Cc2ccccc2)[C@@H]2CCCO[C@H]12	-9.86%
Cn1cc(CN2CCCC(CCc3ccc(F)cc3)C2)cn1 (centres undefined)	74.7%
COC[C@H]1CC[C@@H]2[C@@H](CCN2Cc2ccco2)O1	-128%
CC(C)c1ncc2c(n1)CN(CCCc1nc3ccccc3o1)CC2	70.3%
CCN1CCN(c2ccc(C(=O)NCCOC)cc2F)CC1	-56%
Fc1ccc2c(C3=CCN(Cc4nnc(C5CCC5)o4)CC3)c[nH]c2c1	83.9%
NC(=O)CN1CCCN(C(=O)Cc2ccc3c(c2)OCCO3)CC1	-57.5%
Cn1cc(C2=CCN(CCC(=O)NCc3ccc(Cl)cc3)CC2)cn1	5%
Cc1noc(C)c1CN1CCO[C@H]2CNC[C@H]21	-38.6%

Compound	INHIBITION
Cc1ccsc1CN(CCCN(C)C)Cc1ccccn1	77.9%
CN1CCCC1CNC(=O)CCCOc1cccc(Br)c1 (centres undefined)	71.7%
Cc1cc(CN2C[C@@H]3COC[C@]3(COCc3csc(C)n3)C2)no1	-58.8%
c1cnc(N2C[C@H]3CN(CC4CCOC4)C[C@H]3C2)nc1 (some centres undefined)	-53%
CC(C)=CCN1CCC2(CC1)CC(=O)N(Cc1cc(F)cc(F)c1)C2	75%
O=c1[nH]ccn1CCCN1CC=C(c2cnn(-c3ccccc3)c2)CC1	-235%
Cc1cccc(CN2CCC3(CCCN(CC(=O)N(C)C)C3)C2)n1 (centres undefined)	-47.6%
CN1C(=O)C2(CCN(CCO)C2)c2ccccc21 (centres undefined)	-143%
CC(C)(C)NC(=O)CNc1ccc(C#N)c(C(F)(F)F)c1	-31.3%
CC[C@H](N)Cn1nc(-c2cccs2)oc1=O	-186%
c1cnc(NCc2cncc3c2CCN(CC2CC2)C3)nc1	-95%
O=C(Nc1cccnc1)[C@H]1COC[C@H]2CN(C3CCCC3)C[C@H]21	12.5%
CNC(=O)[C@H]1C[C@@H]2CN(C(=O)c3ccncc3F)C[C@@H]2N1C	-96.9%
COc1cc(C2SCC(=O)Nc3ccsc32)cc(OC)c1O (centres undefined)	-46.5%
CN(C)C(=O)[C@H]1CC[C@@H]2[C@@H](CCN2Cc2ccccn2)O1	-43.5%
CNC(=O)[C@H]1C[C@H]2OCC[C@H]2N(CC2CC2)C1	-40%
CC(Cc1cccc(F)c1)NCc1cnc(N2CCN(C)CC2)nc1 (centres undefined)	67.6%
OCC1CCCCN1c1ccc(-c2nc(-c3ccccc3F)no2)cn1 (centres undefined)	75.5%
Cc1cc(CN2C[C@@H]3COC[C@]3(CNC(=O)c3ccco3)C2)no1	-65.1%
CCOC(=O)C1(Cc2ccccc2)CCCN(Cc2nccn2CC)C1 (centres undefined)	71.1%
CCN1CCC2(COCc3cnc(-c4cccnc4)nc32)C1 (centres undefined)	-76.4%
Cc1nc(CN)cc(N2CCC(O)(c3ccc(Cl)cc3)CC2)n1	72.2%
COc1ccc2c(c1)c(C(=O)Nc1cc(C)n(C)n1)cn2C(C)C	9.46%
Cc1cc(Cc2ccccc2C)cc(C2CCCNC2)n1 (centres undefined)	78.9%
c1ccc(CN2CCCC[C@H]3CN(c4ncccn4)C[C@H]32)cc1	3.59%
O=C(C1CCC1)N1CCC2(CC1)OCCO2	-22.7%

Compound	INHIBITION
CN1CCCC(c2cccc(-c3cccc(C(F)(F)F)c3)n2)C1 (centres undefined)	73.7%
Cn1cc(C(=O)N2CC[C@@H]3[C@@H]2CCN3Cc2ccncc2)cn1	-137%
CC(C)N1CCCC(Cc2nccnc2Cl)CC1 (centres undefined)	-7.14%
CC(NC1(CNS(=O)(=O)N(C)C)CCCC1)c1ccccc1 (centres undefined)	78.7%
O=C1NC2(CCNCC2)CC1c1cccnc1 (centres undefined)	-11.2%
c1cc(CO[C@@H]2CC[C@H]3[C@H]2OCCN3CC2CCOCC2)ccn1	-52.1%
CCc1nc(CNC(C)Cn2cccn2)cs1 (centres undefined)	-78.5%
COCc1cn(C[C@H]2CC3CCN2C[C@@H]3C(=O)Nc2ccccc2)nn1 (some centres undefined)	-106%
C[C@@H]1CN(Cc2cccnc2)C[C@]1(C)O	-61.6%
c1cnc(NC[C@H]2OC[C@@H]3CCN(Cc4ccncc4)C[C@@H]32)nc1	-102%
COCCN1CCC2(CC1)CC(NCc1ccc(C)s1)c1ccccc12 (centres undefined)	77.2%
Cn1cc(CN2C[C@@H]3OCCN(c4ncccn4)[C@@H]3C2)cn1	-106%
CCNc1ccnc(CN2CCCC2C(=O)Nc2nccs2)c1 (centres undefined)	95.1%
O=C(NCc1ccccn1)[C@]12COC[C@H]1CN(Cc1ccsc1)C2	-42.4%
CO[C@H]1CN(C(C)C)C[C@@H]1NC(=O)Nc1ccc(C(F)(F)F)cc1	71.5%
Cc1cccc(CN2CCC3(CCN(c4cccnc4)C3=O)C2)n1 (centres undefined)	-18.3%
CCN1CCc2[nH]cnc2C12CCN(c1ccc(Cl)cn1)CC2	42.9%
CCNC(=O)[C@@H]1CN(Cc2ccccc2)C[C@H]1C(=O)c1ccc(F)cc1	-30.5%
C[C@H]1C[C@@H]2CCN(Cc3ccccn3)C[C@H]2O1	-59.7%
CCC(CN1CCOCC1)n1cncc1-c1ccc2c(c1)CCN2CC (centres undefined)	94.5%
CC(C)CN1CCC2(CC1)C(=O)Nc1ccc(C(=O)NC(C)C)cc12	-39.5%
c1ccc(Cn2cccn2)c(CN2CCC3(CCCNC3)C2)c1 (centres undefined)	85%
COc1cc(C(C)NCc2ncccc2C)ccc1SC(F)F (centres undefined)	75.7%
O=S(=O)(C1CC1)N1CCC2(CCCN(Cc3ccccn3)C2)C1 (centres undefined)	12.2%
Cc1ccsc1CN1C[C@@H]2CN(Cc3cccnc3)CCO[C@@H]2C1	-28.4%
Cc1nc(=O)c(CC(=O)N2C[C@H]3CC[C@@H](C2)N(CC2CCC2)C3)c[nH]1	-30%
